In PubChem BioAssay (NCI):
Compounds without any hit were thinned out: in the full panel of roughly 83,000, 20% have a hit.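 In brief: 96-well plates, 48 h treatment, single concentration, percent growth endpoint.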 Activity calls are given as the source filed them. The calls were made as follows: active = growth percent below 10; inactive = the rest.

What was measured:
Test in all cases: NCI-60 one-dose screen, 48 h (100 = growth as untreated, 0 = no growth, -100 = all killed)
Conditions in all cases: 10 µM unless noted
SK-MEL-2 melanoma = tested on: SK-MEL-2 melanoma
EKVX NSCLC = tested on: EKVX NSCLC
SN12C renal = tested on: SN12C renal
UO-31 renal = tested on: UO-31 renal
TK-10 renal = tested on: TK-10 renal
ACHN renal = tested on: ACHN renal
CAKI-1 renal = tested on: CAKI-1 renal
A498 renal = tested on: A498 renal
CCRF-CEM leukemia = tested on: CCRF-CEM leukemia
MOLT-4 leukemia = tested on: MOLT-4 leukemia
SR leukemia = tested on: SR leukemia
RPMI-8226 leukemia = tested on: RPMI-8226 leukemia
OVCAR-8 ovarian = tested on: OVCAR-8 ovarian
OVCAR-5 ovarian = tested on: OVCAR-5 ovarian
OVCAR-4 ovarian = tested on: OVCAR-4 ovarian
SK-OV-3 ovarian = tested on: SK-OV-3 ovarian
IGROV1 ovarian = tested on: IGROV1 ovarian
OVCAR-3 ovarian = tested on: OVCAR-3 ovarian
HS 578T breast = tested on: HS 578T breast
NCI/ADR-RES ovarian = tested on: NCI/ADR-RES ovarian

Measured: growth

COc1c(F)ccc(C(=O)Nc2ccc3nc(NC(=O)C4CCCN(S(=O)(=O)c5cccc(C(F)(F)F)c5)C4)sc3c2)c1F (stereo not given)
inactive: SK-MEL-2 melanoma 83.8% | EKVX NSCLC 94.5% | SN12C renal 78.8% | UO-31 renal 74.8% | TK-10 renal 102% | ACHN renal 83.6% | CAKI-1 renal 83.1% | A498 renal 101% | CCRF-CEM leukemia 88.7% | MOLT-4 leukemia 44.9% | SR leukemia 38.4% | RPMI-8226 leukemia 54.4% | OVCAR-8 ovarian 94.5% | OVCAR-5 ovarian 101% | OVCAR-4 ovarian 74.3% | SK-OV-3 ovarian 102% | IGROV1 ovarian 77.5% | OVCAR-3 ovarian 88.1% | HS 578T breast 61.1% | NCI/ADR-RES ovarian 84.3%

C=C1CC[C@@H]2[C@]3(C)COC(c4cn[nH]c4-c4cccc(Br)c4)O[C@@H]3CC[C@@]2(C)[C@@H]1C/C=C1/C(=O)OCC1O (stereo not given in full)
active: SK-MEL-2 melanoma -69.8% | EKVX NSCLC -62.3% | SN12C renal -77.7% | UO-31 renal -100% | TK-10 renal -59.7% | ACHN renal -100% | CAKI-1 renal -39.3% | A498 renal -93.7% | CCRF-CEM leukemia -15.6% | RPMI-8226 leukemia -6.49% | OVCAR-8 ovarian -42.5% | OVCAR-5 ovarian -76.2% | SK-OV-3 ovarian -33% | IGROV1 ovarian -60.2% | OVCAR-3 ovarian -97.6% | HS 578T breast 5.38% | NCI/ADR-RES ovarian -50.1%
inactive: MOLT-4 leukemia 12.2% | SR leukemia 12.7% | OVCAR-4 ovarian 10.8%

Cc1cccc(NC(=O)CN2CCN(c3ncnc4c3cnn4-c3ccccc3)CC2)c1
inactive: SK-MEL-2 melanoma 80.2% | EKVX NSCLC 85.9% | SN12C renal 83.4% | UO-31 renal 54.9% | TK-10 renal 130% | ACHN renal 79.9% | CAKI-1 renal 82.9% | A498 renal 98% | CCRF-CEM leukemia 76.7% | MOLT-4 leukemia 75% | SR leukemia 55.9% | RPMI-8226 leukemia 75.2% | OVCAR-8 ovarian 96% | OVCAR-5 ovarian 94.7% | OVCAR-4 ovarian 91.4% | SK-OV-3 ovarian 99.7% | IGROV1 ovarian 83.9% | OVCAR-3 ovarian 98.9% | HS 578T breast 88.2% | NCI/ADR-RES ovarian 89.4%

Cc1ccc(C(=O)NN2C(=O)/C(=C/C=C/c3ccc([N+](=O)[O-])o3)SC2=S)cc1
active: SK-MEL-2 melanoma -89.8% | EKVX NSCLC -97% | SN12C renal -89.3% | UO-31 renal -100% | TK-10 renal -98.3% | ACHN renal -100% | CAKI-1 renal -100% | A498 renal -73.3% | CCRF-CEM leukemia 4.08% | MOLT-4 leukemia 9.73% | SR leukemia 2.44% | RPMI-8226 leukemia -1.56% | OVCAR-8 ovarian -75.9% | OVCAR-5 ovarian -94.9% | OVCAR-4 ovarian -100% | SK-OV-3 ovarian -78.1% | IGROV1 ovarian -90.3% | OVCAR-3 ovarian -97.3% | HS 578T breast -18.3% | NCI/ADR-RES ovarian -48.8%

COc1cc(-c2nc3cc(Cl)c(Cl)cc3[nH]2)ccc1OCc1nnc(-c2cccs2)o1
inactive: SK-MEL-2 melanoma 65.7% | EKVX NSCLC 91.3% | SN12C renal 33.7% | UO-31 renal 62.5% | TK-10 renal 125% | ACHN renal 36% | CAKI-1 renal 67.7% | A498 renal 121% | CCRF-CEM leukemia 91.8% | MOLT-4 leukemia 62.8% | SR leukemia 31.1% | RPMI-8226 leukemia 59.2% | OVCAR-8 ovarian 38% | OVCAR-5 ovarian 83.3% | OVCAR-4 ovarian 40.8% | SK-OV-3 ovarian 47.8% | IGROV1 ovarian 59.4% | OVCAR-3 ovarian 91.2% | HS 578T breast 63.9% | NCI/ADR-RES ovarian 39.5%

Cn1cc(-c2nnc(N)nc2-c2c[nH]c3ccccc23)c2cccnc21
inactive: SK-MEL-2 melanoma 24.3% | EKVX NSCLC 62.3% | SN12C renal 50.6% | UO-31 renal 48% | TK-10 renal 91.5% | ACHN renal 56.9% | CAKI-1 renal 43.2% | A498 renal 86.4% | CCRF-CEM leukemia 34.6% | MOLT-4 leukemia 26.7% | SR leukemia 25.2% | RPMI-8226 leukemia 43.5% | OVCAR-8 ovarian 49.7% | OVCAR-5 ovarian 77.8% | OVCAR-4 ovarian 76.8% | SK-OV-3 ovarian 64.6% | IGROV1 ovarian 39.5% | OVCAR-3 ovarian 25.9% | HS 578T breast 41.4% | NCI/ADR-RES ovarian 76.3%

O=C(CN1C(=O)/C(=C/c2ccccc2F)SC1=S)N1CCOCC1
inactive: SK-MEL-2 melanoma 99.1% | EKVX NSCLC 95.9% | SN12C renal 72.6% | UO-31 renal 58.5% | TK-10 renal 97.8% | ACHN renal 50.3% | CAKI-1 renal 85.5% | A498 renal 129% | CCRF-CEM leukemia 41.9% | MOLT-4 leukemia 77.7% | SR leukemia 27.9% | RPMI-8226 leukemia 52.8% | OVCAR-8 ovarian 93.4% | OVCAR-5 ovarian 91.9% | OVCAR-4 ovarian 73.7% | SK-OV-3 ovarian 112% | IGROV1 ovarian 100% | OVCAR-3 ovarian 52.8% | HS 578T breast 104% | NCI/ADR-RES ovarian 92%

COc1ccc2c(c1)c(/C=N/Nc1ccc3ccccc3n1)cn2C
inactive: SK-MEL-2 melanoma 81.8% | EKVX NSCLC 53.1% | TK-10 renal 43.4% | A498 renal 83.3% | CCRF-CEM leukemia 10.8% | OVCAR-8 ovarian 28.9% | OVCAR-4 ovarian 12.3% | SK-OV-3 ovarian 54% | IGROV1 ovarian 16.4% | HS 578T breast 18.2%
active: SN12C renal -71.7% | UO-31 renal -31.3% | ACHN renal -85.4% | CAKI-1 renal -45.4% | MOLT-4 leukemia -27.4% | SR leukemia -17.3% | RPMI-8226 leukemia -26.7% | OVCAR-5 ovarian 7.2% | OVCAR-3 ovarian -34.2% | NCI/ADR-RES ovarian 2.35%
